Consider 20 compounds from PubChem BioAssay (EPA / NIEHS).

Common to all, as to settings: mRNA level, 48 h; actives raise or lower the signal
Read-out in assay [1]: Cytochrome P450 7A1 (Homo sapiens) (UniProt P22680)
The assay is described as follows: LTEA_HepaRG_CYP7A1: Life Technologies and Expression Analysis (LTEA) Assay for Cytochrome P450 7A1 (CYP7A1) using HepaRG (AID 2283496). Put shortly: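 HepaRG cells plated 48 h, then switched to serum-free induction medium and exposed in duplicate for 48 h to 8-point half-log series from 100 uM in 0.5% DMSO. CYP7A1 mRNA by qRT-PCR (TaqMan), normalized to ACTB/GAPDH/POLR2A; bidirectional fit versus DMSO.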

Read-out in assay [2]: Glutathione S-Transferase (GSTA2), GSTA2 (gene 2939)
Nature of the assay: LTEA_HepaRG_GSTA2: Life Technologies and Expression Analysis (LTEA) Assay for Glutathione S-Transferase (GSTA2) using HepaRG (AID 2283497). Put shortly: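 Differentiated human HepaRG cells were exposed in duplicate for 48 h in serum-free induction medium, 8 points from 100 uM top in half-log steps, 0.5% DMSO. GSTA2 mRNA was measured by TaqMan qRT-PCR, normalized to ACTB, GAPDH and POLR2A; bidirectional fit versus DMSO.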

Read-out in assay [3]: Glutamate-cysteine ligase catalytic (GCLC), GCLC (gene 2729)
Nature of the assay: LTEA_HepaRG_GCLC: Life Technologies and Expression Analysis (LTEA) Assay for Glutamate-cysteine ligase catalytic (GCLC) using HepaRG (AID 2283498). In a few lines:
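Differentiated HepaRG cells exposed 48 h in serum-free induction medium, eight-point half-log series topping at 100 uM in 0.5% DMSO, duplicates. GCLC mRNA by qRT-PCR normalized to ACTB, GAPDH and POLR2A, fitted bidirectionally versus DMSO.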

Read-out in assay [4]: growth arrest and DNA damage 45 (GADD45G), GADD45G (gene 10912)
The assay is described as follows: LTEA_HepaRG_GADD45G: Life Technologies and Expression Analysis (LTEA) Assay for growth arrest and DNA damage 45 (GADD45G) using HepaRG (AID 2283499). In a few lines: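 Gain or loss of GADD45G mRNA, quantified by TaqMan qRT-PCR against three housekeeping genes, is fitted in both directions relative to 0.5% DMSO. Human HepaRG cultures receive test chemical for 48 h at up to 100 uM.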

Read-out in assay [5]: Glutamate-cysteine ligase regulatory (GCLM), GCLM (gene 2730)
The assay is described as follows: LTEA_HepaRG_GCLM: Life Technologies and Expression Analysis (LTEA) Assay for Glutamate-cysteine ligase regulatory (GCLM) using HepaRG (AID 2283500). In a few lines:
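Cells were plated, cultured 48 h, switched to serum-free induction medium, then dosed in duplicate for 48 h at eight half-log concentrations up to 100 uM. RNA was then profiled by qRT-PCR; gain or loss versus DMSO was fitted.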

Read-out in assay [6]: Glutathione S-transferase M3 (GSTM3), GSTM3 (gene 2947)
The assay is described as follows: LTEA_HepaRG_GSTM3: Life Technologies and Expression Analysis (LTEA) Assay for Glutathione S-transferase M3 (GSTM3) using HepaRG (AID 2283501). In a few lines:
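HepaRG, plated 48 h, then serum-free induction medium; test chemical 48 h, duplicate; 100 uM top, half-log x8, 0.5% DMSO. Read-out: GSTM3 mRNA (TaqMan qRT-PCR, Fluidigm array). Bidirectional fit vs DMSO.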

Read-out in assay [7]: Heat shock 70 kDa protein 1 (HSPA1A), gene 3303
The assay is described as follows: LTEA_HepaRG_HSPA1A: Life Technologies and Expression Analysis (LTEA) Assay for Heat shock 70 kDa protein 1 (HSPA1A) using HepaRG (AID 2283502). In a few lines: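 Readout is HSPA1A transcript level by microfluidic qRT-PCR, normalized to three housekeeping genes and analysed for gain or loss of signal relative to 0.5% DMSO. Human HepaRG cultures received test chemicals for 48 h at up to 100 uM.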

Read-out in assay [8]: Hypoxia-inducible factor 1-alpha (Homo sapiens) (UniProt Q16665)
The assay is described as follows: LTEA_HepaRG_HIF1A: Life Technologies and Expression Analysis (LTEA) Assay for Hypoxia-inducible factor 1 (HIF1A) Trancription factor using HepaRG (AID 2283503). Put shortly: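 Differentiated HepaRG cells in serum-free induction medium exposed 48 h, in duplicate, to 8-point half-log series from 100 uM in 0.5% DMSO. HIF1A mRNA measured by TaqMan qRT-PCR, normalized to ACTB/GAPDH/POLR2A, fitted bidirectionally versus DMSO.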

Read-out in assay [9]: 3-Hydroxy-3-Methylglutaryl-CoA Synthase 2 (HMGCS2), HMGCS2 (gene 3158)
Nature of the assay: LTEA_HepaRG_HMGCS2: Life Technologies and Expression Analysis (LTEA) Assay for 3-Hydroxy-3-Methylglutaryl-CoA Synthase 2 (HMGCS2) using HepaRG (AID 2283504). In a few lines:
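HepaRG, plated 48 h then switched to serum-free induction media; cmpd 8-pt, max 100 uM, 1/2-log, 0.5% DMSO, n=2, 48 h. HMGCS2 mRNA by Fluidigm TaqMan qRT-PCR, ACTB/GAPDH/POLR2A norm; bidirectional fit vs DMSO.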

Read-out in assay [10]: HGF (gene 3082)
The assay is described as follows: LTEA_HepaRG_HGF: Life Technologies and Expression Analysis (LTEA) Assay for Hepatocyte Growth Facto (HGF) using HepaRG (AID 2283505). In a few lines: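 Read-out is HGF transcript level by qRT-PCR, normalized to three housekeeping genes, fitted bidirectionally against 0.5% DMSO vehicle. Human HepaRG cells received test chemicals for 48 h at up to 100 uM.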

Calls of active or inactive are those of the source. The calls were made as follows: active = hit-call score of the fitted dose curve at least 0.9, where 1 is the maximum; inactive = score below 0.9.

Chain of Hypoxia-inducible factor 1-alpha (Homo sapiens) (Q16665 whole entry, looked up): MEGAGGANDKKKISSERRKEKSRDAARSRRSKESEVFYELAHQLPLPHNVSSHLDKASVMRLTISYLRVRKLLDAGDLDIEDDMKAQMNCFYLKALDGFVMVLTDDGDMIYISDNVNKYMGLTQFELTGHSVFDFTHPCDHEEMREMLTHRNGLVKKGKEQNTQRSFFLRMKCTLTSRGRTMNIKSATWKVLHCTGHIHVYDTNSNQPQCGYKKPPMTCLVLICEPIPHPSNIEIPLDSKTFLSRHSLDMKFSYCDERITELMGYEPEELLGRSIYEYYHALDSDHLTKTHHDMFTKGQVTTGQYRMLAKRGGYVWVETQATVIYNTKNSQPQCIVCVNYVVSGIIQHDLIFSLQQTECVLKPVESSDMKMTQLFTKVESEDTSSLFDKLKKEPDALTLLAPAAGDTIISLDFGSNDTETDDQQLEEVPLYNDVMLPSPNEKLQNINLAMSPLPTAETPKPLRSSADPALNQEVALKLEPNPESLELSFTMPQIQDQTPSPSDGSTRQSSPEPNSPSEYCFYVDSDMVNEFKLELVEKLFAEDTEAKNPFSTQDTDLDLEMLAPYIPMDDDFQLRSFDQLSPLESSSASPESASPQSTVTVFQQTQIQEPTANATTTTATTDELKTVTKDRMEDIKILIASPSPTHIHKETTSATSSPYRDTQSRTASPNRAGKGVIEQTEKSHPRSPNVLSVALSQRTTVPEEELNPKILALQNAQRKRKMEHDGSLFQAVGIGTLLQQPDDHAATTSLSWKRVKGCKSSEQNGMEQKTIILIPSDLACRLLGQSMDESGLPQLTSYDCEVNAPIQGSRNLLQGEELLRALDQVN

In the case of `Nc1ccc(Nc2ccccc2)cc1`, the results for the AC50 in assay [1], in assay [8] and in assay [9] were 50 µM (active), 50 µM (active) and 60.9 µM (active), respectively. Further, the outcome in assay [2], in [3], in assay [4], in [5], in assay [6] and in assay [7] was inactive. The result in [10] was inactive.
Take `CC(C)CCCCCCCOC(=O)CCCCC(=O)OCCCCCCCC(C)C`: the result in [1], in assay [2], in assay [3], in assay [4], in assay [5] and in assay [6] was inactive. Moreover, the compound was called inactive in assay [7], in assay [8], in assay [9] and in [10].
Turning to `CNCc1ccc(NC(=O)c2c[nH]c3c2C(=O)CCC3)cc1`, the result in assay [1], in assay [2], in assay [3], in assay [4], in assay [5] and in assay [6] was inactive. In addition, the result in assay [7], in assay [8], in [9] and in assay [10] was inactive.
Take `Fc1ccccc1[C@@H](F)COC1CCC(Nc2ncnc3[nH]ncc23)CC1` (stereo partly drawn): the AC50 in assay [1] is 77.1 µM (active); in assay [2], 37.5 µM (active); in assay [3], 50 µM (active); in assay [4], 30 µM (active); in assay [6] it was 65.2 µM (active); in assay [7], 50 µM (active). Besides, the AC50 in assay [8] is 33.1 µM (active); in assay [9], 45.2 µM (active). Further, the outcome in assay [5] was inactive.
For the compound `CC1(C)C(=O)N(Br)C(=O)N1Br`, the outcome in assay [1], in assay [2], in assay [3], in [4], in assay [5] and in [6] was inactive. For the same compound, the outcome in assay [7], in [8], in assay [9] and in assay [10] was inactive.
On to `CCCCCCc1ccc(O)cc1O`, for which the compound was called inactive in [1], in assay [2], in [3], in assay [4], in assay [5] and in assay [6]. Also, the outcome in [7], in [8], in assay [9] and in assay [10] was inactive.
Turning to `CC(C)(O)c1coc(S(=O)(=O)NC(=O)Nc2c3c(cc4c2CCC4)CCC3)c1`, in [1], the AC50 was 18.3 µM (active). The result in assay [2], in [3], in assay [4], in assay [5], in assay [6] and in assay [7] was inactive. The call in assay [8], in assay [9] and in [10] was inactive.
As to `COc1ccc(-n2nc(C(F)F)cc2-c2ccc(S(C)=O)cc2)cc1` (stereo not drawn), the compound was called inactive in [1], in [2], in [3], in assay [4], in [5] and in assay [6]. Besides, the result in [8], in [9] and in [10] was inactive. Besides, the AC50 in [7] is 43.5 µM (active).
For `Oc1ccc2c(c1)-c1ccccc1C2`, the AC50 in [1] is 4.87 µM (active). For the same compound, the call in [2], in [3], in assay [4], in [5], in [6] and in assay [7] was inactive. Also, the call in assay [8], in assay [9] and in assay [10] was inactive.
Take `Cc1ccc(C)c(O)c1`: the call in assay [1], in [2], in assay [3], in assay [4], in assay [5] and in [6] was inactive. For the same compound, the result in [7], in assay [8], in assay [9] and in [10] was inactive.
For the compound `COC(=O)c1c(Cl)c(Cl)c(C(=O)OC)c(Cl)c1Cl`, the compound was called inactive in [1], in assay [2], in [3], in [4], in assay [5] and in assay [6]. The compound was classed as inactive in assay [7], in assay [8], in assay [9] and in assay [10].
Consider `CC[C@H](C)C(=O)O[C@H]1C[C@@H](C)C=C2C=C[C@H](C)[C@H](CC[C@@H]3C[C@@H](O)CC(=O)O3)[C@H]21`, for which the compound was classed as inactive in [1], in [2], in [3], in assay [4], in [5] and in assay [6]. For the same compound, the result in assay [7], in assay [8], in assay [9] and in assay [10] was inactive.
In the case of `CN(C)c1ccc(N=NS(=O)(=O)O)cc1`, the AC50 was 2.51 µM (active) in [1] and 50 µM (active) in [5]. For the same compound, the compound was classed as inactive in [2], in assay [3], in [4], in [6], in [7] and in assay [8]. Besides, the result in assay [10] was inactive.
In the case of `CCOC(=O)COc1ccc2c(c1)CC(NCC(O)c1cccc(Cl)c1)CC2` (stereo not drawn), the compound was called inactive in [1], in assay [2], in assay [3], in assay [4], in [5] and in assay [6]. Moreover, the compound was classed as inactive in [7], in assay [8] and in assay [10].
Regarding `O=P(OC(CCl)CCl)(OC(CCl)CCl)OC(CCl)CCl`, the AC50 in [1] is 76.9 µM (active); in [2], 75.6 µM (active); in assay [3], 89.5 µM (active); in assay [4] it was 94.3 µM (active); in [5], 83.9 µM (active); in [9], 72.8 µM (active). For the same compound, the compound was called inactive in assay [6], in assay [7], in assay [8] and in assay [10].
Consider `CN(C)c1ccc(Cc2ccc(N(C)C)cc2)cc1`, for which the compound was classed as inactive in assay [1], in assay [2], in [3], in [5], in assay [6] and in assay [7]. The result in assay [8] and in [10] was inactive. Also, the AC50 in assay [4] was 50 µM (active).
Consider `O=C1OC(=O)C2C3C=CC(C3)C12` (stereo not drawn), for which the compound was called inactive in assay [1], in assay [2], in [3], in [4], in [5] and in assay [6]. Also, the outcome in assay [7], in assay [8], in [9] and in assay [10] was inactive.
As for `O=C(O)CCN(C1(C(=O)NO)CCCC1)S(=O)(=O)c1ccc(Oc2ccc(F)cc2)cc1`, the compound was called inactive in assay [1], in assay [2], in assay [3], in assay [4], in assay [5] and in assay [6]. Besides, the compound was called inactive in assay [7], in assay [8] and in [10].
As to `O=C(O)c1cccc(N(Cc2cccnc2)c2ccc(OC(F)F)c(OC(F)F)c2)c1`, the AC50 in [1] was 4.48 µM (active). The outcome in assay [2], in assay [3], in assay [4], in [5], in assay [6] and in assay [7] was inactive. The outcome in [8] and in [10] was inactive.
For `CCCCC(CC)COC(=O)CCCCCCCCC(=O)OCC(CC)CCCC` (stereo not drawn), the call in [1], in assay [2], in assay [3], in assay [4], in assay [5] and in assay [6] was inactive. The outcome in assay [7], in assay [8] and in assay [10] was inactive.

Usually AC50 stands for the concentration at which the activity in the assay is half-maximal.
